M1 antag: human CHRM1 antagonism. P11229. CHO-K1 hM1, Fluo-8 calcium fluorescence, ACh EC80 antagonist. inhibition, % at 3 µM. actives 1.3% (n = 360,000);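 active = percent inhibition above its own plate's cutoff, namely the mean of that plate's compound wells plus 3 SD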;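 also: peak over basal fluorescence ratio during 140 s after agonist addition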
Target sequence (P11229 whole entry, looked up): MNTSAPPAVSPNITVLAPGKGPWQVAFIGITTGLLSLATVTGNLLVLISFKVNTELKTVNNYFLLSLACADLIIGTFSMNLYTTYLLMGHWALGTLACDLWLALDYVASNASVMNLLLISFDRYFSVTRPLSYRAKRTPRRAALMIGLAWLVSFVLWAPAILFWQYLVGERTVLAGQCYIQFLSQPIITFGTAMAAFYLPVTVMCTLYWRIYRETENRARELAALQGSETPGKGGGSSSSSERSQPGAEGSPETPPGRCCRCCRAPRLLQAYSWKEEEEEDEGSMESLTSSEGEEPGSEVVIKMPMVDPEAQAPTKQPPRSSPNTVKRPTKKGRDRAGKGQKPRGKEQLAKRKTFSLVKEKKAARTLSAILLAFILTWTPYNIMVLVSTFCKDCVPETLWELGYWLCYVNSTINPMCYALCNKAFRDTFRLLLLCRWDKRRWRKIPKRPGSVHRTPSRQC
M1 ag: human M1 muscarinic receptor agonism. P11229. CHO-K1 hM1, Fluo-8 calcium fluorescence, agonist mode; 0% DMSO, 100% acetylcholine EC100. activation, % at 3 µM. actives 0.33% (n = 360,000);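 active = activation above the run's mean compound activation plus 3 SD, cut at about 16% in these data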;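 also: peak over basal fluorescence ratio within a 140 s kinetic read after compound addition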
CHO-K1 Ca PAM: counter-screen for M1 PAMs: effect in parental CHO-K1 cells; ATP EC20, Fluo-8 calcium fluorescence; 0% at ATP EC20, 100% at ATP max; activation, % at 3 µM; actives 0.02% (n = 360,000);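 active = activation above the run cutoff, the mean activation of all test compounds plus 3 SD, cut at about 40% in these data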;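 also: peak over basal fluorescence ratio in a 140 s read after ATP addition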
CHO-K1 Ca antag: M1 antagonist counterscreen hit in parental CHO-K1 cells; inhibition, % at 3 µM; AID 602250; actives 0.6% (n = 360,000); ATP-induced calcium, Fluo-8 fluorescence;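 active = inhibition above a per-plate cutoff, the plate's mean sample inhibition plus 3 SD, cut at about 24% in these data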
CHRM1 PAM: potentiates human M1 receptor response to acetylcholine; P11229; CHO-K1 hM1, Fluo-8 calcium fluorescence, ACh EC20; 0% = ACh EC20, 100% = maximal ACh; actives 0.088% (n = 360,000); activation, % at 3 µM; in the data active = activation above about 19%, passing the limit was not always enough
CHO-K1 Ca ag: counter-screen for M1 agonists: effect in parental CHO-K1 cells. actives 0.48% (n = 360,000). activation, % at 3 µM. AID 602248. Fluo-8 calcium fluorescence; scaled to maximal ATP response, vehicle zero; in the data active = activation above about 15%;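 also: untransfected CHO-K1 host cells lacking M1 receptor as counterscreen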
Hits are given with their value. Only some compounds are listed: those with a hit (about 2.3% of all), similar ones and a draw of the others.

Results for O=C(NCCCN1CCCC1)c1ccc2c(c1)N(Cc1ccc(F)cc1)C(=O)c1ccccc1S2=O (stereo unspecified) ?
M1 antag: inactive; M1 ag: inactive; CHO-K1 Ca PAM: inactive; CHO-K1 Ca antag: inactive; CHRM1 PAM: inactive; CHO-K1 Ca ag: inactive

How did O=C([C@H](Cc1ccccc1)NS(=O)(=O)c1ccc(Cl)cc1)N1CC[C@@]2(O)CCCC[C@H]2C1 do in these assays?
M1 antag: inactive; M1 ag: inactive; CHO-K1 Ca PAM: inactive; CHO-K1 Ca antag: inactive; CHRM1 PAM: inactive; CHO-K1 Ca ag: inactive

Results for Cc1ccc(COn2c(-c3ccc(Cl)cc3Cl)nc3ncccc32)cc1 ?
M1 antag: 35; M1 ag: inactive; CHO-K1 Ca PAM: inactive; CHO-K1 Ca antag: inactive; CHRM1 PAM: inactive; CHO-K1 Ca ag: inactive

How did COc1cc(C(=O)NC(=S)Nc2ccc3c(c2)OCO3)cc(OC)c1OC do in these assays?
M1 antag: inactive; M1 ag: inactive; CHO-K1 Ca PAM: inactive; CHO-K1 Ca antag: inactive; CHRM1 PAM: inactive; CHO-K1 Ca ag: inactive

How did COc1cc(C(=O)NC(=S)NNC(=O)c2ccc3c(c2)OCO3)cc(OC)c1OC do in these assays?
M1 antag: inactive; M1 ag: 16.9; CHO-K1 Ca PAM: inactive; CHO-K1 Ca antag: inactive; CHRM1 PAM: inactive; CHO-K1 Ca ag: inactive

What do the screens show for `Cc1ccc2c(c1)nnn2C1CCN(S(=O)(=O)c2ccc(C(=O)N3C(C)CCCC3C)cc2)CC1` (stereo unspecified)?
M1 antag: 33; M1 ag: inactive; CHO-K1 Ca PAM: inactive; CHO-K1 Ca antag: inactive; CHRM1 PAM: inactive; CHO-K1 Ca ag: inactive

What do the screens show for `CC1CC(C)CN(CCOCCSc2ccccc2)C1` (stereo unspecified)?
M1 antag: inactive; M1 ag: inactive; CHO-K1 Ca PAM: inactive; CHO-K1 Ca antag: inactive; CHRM1 PAM: inactive; CHO-K1 Ca ag: inactive

What do the screens show for `N#Cc1cc([N+](=O)[O-])ccc1NC(=O)COC(=O)CN1C(=O)C2CCCCC2C1=O` (stereo unspecified)?
M1 antag: inactive; M1 ag: inactive; CHO-K1 Ca PAM: inactive; CHO-K1 Ca antag: inactive; CHRM1 PAM: inactive; CHO-K1 Ca ag: inactive

How did CCn1c(SC(C)C)nnc1-c1cc(-c2ccccc2)sc1N do in these assays?
M1 antag: inactive; M1 ag: inactive; CHO-K1 Ca PAM: inactive; CHO-K1 Ca antag: 28; CHRM1 PAM: inactive; CHO-K1 Ca ag: inactive

How did Cc1ccc(-c2nc(CSCC(=O)NCCN3CCN(Cc4ccccc4)CC3)c(C)o2)cc1 do in these assays?
M1 antag: 26.0; M1 ag: inactive; CHO-K1 Ca PAM: inactive; CHO-K1 Ca antag: inactive; CHRM1 PAM: inactive; CHO-K1 Ca ag: inactive

What do the screens show for `CSc1nc2c(cc1C#N)CCCCC2`?
M1 antag: 30; M1 ag: inactive; CHO-K1 Ca PAM: inactive; CHO-K1 Ca antag: inactive; CHRM1 PAM: inactive; CHO-K1 Ca ag: inactive

What do the screens show for `CCOc1ccc(CCNS(=O)(=O)c2ccc3c(c2)oc(=O)n3C)cc1OCC`?
M1 antag: inactive; M1 ag: inactive; CHO-K1 Ca PAM: inactive; CHO-K1 Ca antag: inactive; CHRM1 PAM: inactive; CHO-K1 Ca ag: 15.1

How did CC(=O)c1ccccc1OCCOCCOc1ccccc1C(C)=O do in these assays?
M1 antag: inactive; M1 ag: inactive; CHO-K1 Ca PAM: inactive; CHO-K1 Ca antag: inactive; CHRM1 PAM: inactive; CHO-K1 Ca ag: inactive

What do the screens show for `CCOC(=O)N(C)[C@H]1C[C@H]2c3[nH]c4ccccc4c3CCN2C[C@H]1[C@H](C)O`?
M1 antag: inactive; M1 ag: inactive; CHO-K1 Ca PAM: inactive; CHO-K1 Ca antag: inactive; CHRM1 PAM: inactive; CHO-K1 Ca ag: inactive

How did C=CCN(C(=O)CCC(=O)Nc1cc(C)on1)C(C(=O)NC1CCCC1)c1cccnc1 (stereo unspecified) do in these assays?
M1 antag: inactive; M1 ag: inactive; CHO-K1 Ca PAM: inactive; CHO-K1 Ca antag: 24; CHRM1 PAM: inactive; CHO-K1 Ca ag: inactive

Results for O=C(NCc1cc(C(F)(F)F)ccc1Cl)c1cccc2c1C(=O)c1ccc(N3CCC(N4CCCCC4)CC3)cc1S2(=O)=O ?
M1 antag: 31.7; M1 ag: inactive; CHO-K1 Ca PAM: inactive; CHO-K1 Ca antag: inactive; CHRM1 PAM: inactive; CHO-K1 Ca ag: inactive

Results for O=C(CN1CCN(CC(=O)c2ccc(Cl)cc2)CC1)c1ccc(Cl)cc1 ?
M1 antag: inactive; M1 ag: inactive; CHO-K1 Ca PAM: inactive; CHO-K1 Ca antag: inactive; CHRM1 PAM: inactive; CHO-K1 Ca ag: inactive

How did c1ccc(CSc2nc3ncccn3n2)cc1 do in these assays?
M1 antag: inactive; M1 ag: inactive; CHO-K1 Ca PAM: inactive; CHO-K1 Ca antag: inactive; CHRM1 PAM: inactive; CHO-K1 Ca ag: inactive

How did Cn1c(CSCc2ccc(F)cc2)nnc1SCC(=O)Nc1nccs1 do in these assays?
M1 antag: inactive; M1 ag: inactive; CHO-K1 Ca PAM: inactive; CHO-K1 Ca antag: 26; CHRM1 PAM: inactive; CHO-K1 Ca ag: inactive

What do the screens show for `Cn1cnc2c1c(=O)n(Cc1ccccc1)c(=O)n2C`?
M1 antag: inactive; M1 ag: inactive; CHO-K1 Ca PAM: inactive; CHO-K1 Ca antag: inactive; CHRM1 PAM: inactive; CHO-K1 Ca ag: inactive

Results for CCOC(=O)c1sc(=S)n(-c2cccc(C(F)(F)F)c2)c1SC ?
M1 antag: inactive; M1 ag: inactive; CHO-K1 Ca PAM: inactive; CHO-K1 Ca antag: inactive; CHRM1 PAM: inactive; CHO-K1 Ca ag: inactive

Results for CC(C)NC(=O)C(=O)Nc1cc2c3c(c1)C(C)C(=O)N3CCC2 (stereo unspecified) ?
M1 antag: inactive; M1 ag: inactive; CHO-K1 Ca PAM: inactive; CHO-K1 Ca antag: inactive; CHRM1 PAM: inactive; CHO-K1 Ca ag: inactive

Results for CC(C)OC(=O)/C(C#N)=C\c1cccnc1 ?
M1 antag: inactive; M1 ag: inactive; CHO-K1 Ca PAM: inactive; CHO-K1 Ca antag: inactive; CHRM1 PAM: inactive; CHO-K1 Ca ag: inactive

How did COC(=O)c1ccc(CSc2nc3ccccc3c(=O)n2Cc2ccco2)o1 do in these assays?
M1 antag: 36; M1 ag: inactive; CHO-K1 Ca PAM: inactive; CHO-K1 Ca antag: inactive; CHRM1 PAM: inactive; CHO-K1 Ca ag: inactive

How did COc1ccc(NC(=O)COc2cccc3c2OC(C)(C)C3)cc1OC do in these assays?
M1 antag: 31; M1 ag: inactive; CHO-K1 Ca PAM: inactive; CHO-K1 Ca antag: inactive; CHRM1 PAM: inactive; CHO-K1 Ca ag: inactive

What do the screens show for `O=C(c1ccc(S(=O)(=O)Nc2ccccc2)cc1)N1CCCC(C(F)(F)F)C1` (stereo unspecified)?
M1 antag: inactive; M1 ag: 31; CHO-K1 Ca PAM: inactive; CHO-K1 Ca antag: 26; CHRM1 PAM: inactive; CHO-K1 Ca ag: 15

What do the screens show for `C=CCn1c(CNc2ccc(C)cc2)nnc1SCC(=O)N/N=C/c1ccc(O)cc1`?
M1 antag: inactive; M1 ag: inactive; CHO-K1 Ca PAM: inactive; CHO-K1 Ca antag: inactive; CHRM1 PAM: inactive; CHO-K1 Ca ag: inactive
